Test results published in PubChem BioAssay (Tox21).
Inconclusive results are not listed. The source made the active and inactive calls. Calls come from the whole dose curve; as a rule, active = well fitted cell-killing curve with a large enough effect in the repeat runs; inconclusive = weak or mixed curves, or effect the other way; inactive = no such curve, though single readings can be large or run the other way.

Test: qHTS assay to identify small molecule agonists of the RXR signaling pathway - cell viability counter screen (AID 1159529); note: nearly all actives have a fitted effect of over 50% in size
Conditions: RXR-alpha-bla HEK293T viability, CellTiter-Glo, 16 h; series mostly up to 35.3 µM; activity change, negative = cytotoxicity: at the top concentration
Source text: National Center for Advancing Translational Sciences [NCATS]
NIH Chemical Genomics Center [NCGC]
U.S. Environmental Protection Agency [EPA]
National Institutes of Environmental Health Sciences [NIEHS]
National Toxicology Program [NTP]
U.S. Food and Drug Administration [FDA]
The Retinoid X receptor (RXR), a nuclear hormone receptor expressed in liver, spleen, placenta, epidermis, central nervous system. These receptors are able to form homo and heterodimers with other nuclear receptors and due to this heterodimerizing ability, RXR functions as master regulators producing diverse physiological effects. Three subtypes of RXR exist; alpha, beta and gamma. Retinoid X receptor alpha (RXR-alpha) has potential roles in metabolic signaling pathways, skin alopecia, dermal cysts, cardiac development, insulin sensitization etc. Therefore screening environmental chemicals on RXR-alpha signaling can be used for the studies focused on such therapeutic applications. For quantification of RXR-alpha ligands signaling, GeneBLAzer RXR alpha-UAS-bla HEK 293T (Life Technologies, Carlsbad, CA) cells containing a beta-lactamase reporter-gene under control of Retinoid X receptor-alpha response element were used to screen Tox21 10K library. The cytotoxicity of the Tox21 compound library against the RXR-alpha HEK 293T cell line was tested in parallel by measuring cell viability using CellTiter-Glo assay (Promega Corporation, Madison, WI) in the same wells.
Tox21 Assay Protocol Summary:
RXR-alpha HEK 293T cells were dispensed at 2,000 cells/6 uL of assay medium containing 2% charcoal-stripped FBS using a Multidrop Combi (ThermoFisher Scientific, Waltham, MA) dispenser. The assay was performed in black wall/clear-bottom 1536-well plates (Greiner Bio-One North America Inc. Monroe, NC). Tetraoctyl ammonium bromide was used as a positive control in the cytotoxicity screen. After the assay plates were incubated at 37 C and 5% CO2 for 5 hr, 23 nL of compounds dissolved in DMSO, positive control or DMSO only were transferred to the assay plate by a Pintool station (Kalypsys, San Diego, CA). The assay plates were incubated at 37 C and 5% CO2 for 16 hr. One uL of LiveBLAzer B/G FRET substrate (Life Technologies) was added using a Flying Reagent Dispenser (FRD) (Aurora Discovery, San Diego, CA) and the plates were incubated at room temperature for 2 hr. Fluorescence intensity (405 nm excitation, 460/530 nm emission) was measured using an Envision plate reader (PerkinElmer, Shelton, CT). For cytotoxicity, 4 uL/well of CellTiter-Glo reagent was added into the assay plates using an FRD. After 30 min incubation at room temperature, the luminescence intensity was measured using a ViewLux plate reader (PerkinElmer).
% is set by controls: 0 for no effect and ±100 for the full control effect; potency is the fitted concentration of half-maximal effect.

Row | SMILES | Potency | activity change, negative = cytotoxicity
1 | C[N+](C)(C)CCCCCC[N+](C)(C)C | inactive | 
2 | COc1c(N2C[C@@H]3CCCN[C@@H]3C2)c(F)cc2c(=O)c(C(=O)O)cn(C3CC3)c12 |  | 2.31% (inactive)
3 | CCCc1cc(C(N)=S)ccn1 |  | 3.85% (inactive)
4 | CC/C=C\CC/C=C/CO |  | 0.687% [at 76.8 µM] (inactive)
5 | COC(=O)CC(C)=O |  | 5.92% [at 76.8 µM] (inactive)
6 | O=c1cc(CO)occ1O |  | 1.34% (inactive)
7 | Oc1ccc(C2CNCCc3c2cc(O)c(O)c3Cl)cc1 (stereo not given) |  | 23.7% (inactive)
8 | CCOC(C)(C)C |  | 0.541% [at 76.8 µM] (inactive)
9 | Nc1ccc(S(=O)(=O)Nc2ccnn2-c2ccccc2)cc1 |  | -1.19% [at 15.8 µM] (inactive)
10 | O=C1NC(=O)[C@@]2(CCOc3ccc(F)cc32)N1 |  | 7.01% (inactive)
11 | FC1(F)C(F)(F)C(F)(F)C2(F)C(F)(F)C(F)(F)C(F)(F)C(F)(F)C2(F)C1(F)F (stereo not given) |  | 6.39% (inactive)
12 | Cc1ccc(Cl)cc1Cl |  | -0.948% [at 76.8 µM] (inactive)
13 | CCOC(=O)c1cccc(N)c1 |  | 2.32% (inactive)
14 | CCOC(=O)c1c(C)n(C)c2ccc(O)cc12 |  | -14.4% (inactive)
15 | O=c1[nH]c(=O)n([C@H]2C[C@H](O)[C@@H](CO)O2)cc1I |  | 12.3% (inactive)
16 | N#Cc1ccc(C2CCCc3cncn32)cc1 (stereo not given) |  | 2.85% (inactive)
17 | CCOC(=O)CC(C)=O |  | 12.1% [at 76.8 µM] (inactive)
18 | C=CCCCCCCCCC=O |  | -6.06% [at 76.8 µM] (inactive)
19 | CCN(CC)CCOCCOC(=O)C1(c2ccccc2)CCCC1 |  | -12.2% (inactive)
20 | CCCCCCCCS(=O)(=O)Cl |  | 12.5% [at 76.8 µM] (inactive)

Row | SMILES | Potency | activity change, negative = cytotoxicity
21 | NC(=O)c1ccc(N)cc1 |  | -4.51% [at 76.8 µM] (inactive)
22 | CC(C)(C)c1ccc(O)c(O)c1 |  | -1.6% [at 76.8 µM] (inactive)
23 | CC(=O)c1ccccc1O |  | 0.158% [at 76.8 µM] (inactive)
24 | COC(=O)CCSCCC(=O)OC |  | 5.54% [at 76.8 µM] (inactive)
25 | NCCc1cnc[nH]1 |  | 10.6% (inactive)
26 | CC(C)(O)C(=O)c1ccccc1 |  | 0.41% [at 76.8 µM] (inactive)
27 | COc1ccc(CCN(C)CCCC(C#N)(c2cc(OC)c(OC)c(OC)c2)C(C)C)cc1OC (stereo not given) |  | 18.3% (inactive)
28 | CCc1ccc(O)c(OC)c1 |  | 0.427% [at 76.8 µM] (inactive)
29 | CC1(C)CO[C@@H](CC(=O)O)CN1 |  | -0.923% (inactive)
30 | C/C=C(\C)C#N |  | 1.35% [at 76.8 µM] (inactive)
31 | O=C(O)COc1nn(Cc2ccccc2)c2ccccc12 |  | 7.42% (inactive)
32 | C=C(C)CS(=O)(=O)O |  | 2.02% [at 76.8 µM] (inactive)
33 | O=C(O)Cc1ccc(CCNS(=O)(=O)c2ccc(Cl)cc2)cc1 |  | 8.49% (inactive)
34 | Nc1cc(=O)[nH]c(N)n1 |  | 0.35% (inactive)
35 | CN(C)CCCN1c2ccccc2CCc2ccc(Cl)cc21 | 38.9 µM (active) | 
36 | CCCCCCCCCCCCCCCCC |  | 1.29% [at 76.8 µM] (inactive)
37 | c1ccc(CC2=NCCN2)cc1 |  | 8.96% (inactive)
38 | CCCN(CCC)CCc1cccc2c1CC(=O)N2 |  | -0.582% (inactive)
39 | N=C(N)c1ccc2cc(OC(=O)c3ccc(N=C(N)N)cc3)ccc2c1 |  | 16.3% (inactive)
40 | CCn1ccnc1CC1COc2ccccc2O1 (stereo not given) |  | -0.404% (inactive)
